# According to PubChem BioAssay (NCI):
# The panel holds about 79,000 compounds, 15% with a hit somewhere; the sample as a whole holds those more often. A number with no mark means an inactive call. Active and inactive are the calls of the source. Rule as the data show it: active = growth inhibition above about 70%; inactive = the rest. Where a SMILES comes first, the peptide text is derived from it. [ ]: non-standard residue; d: D form. The star is where a group is joined. ξ: configuration not given here. NMeF = CN[C@@H](Cc1ccccc1)C(=O)O; NMeV = CN[C@H](C(=O)O)C(C)C; ξNMeN = CNC(CC(N)=O)C(=O)O; NMeA = CN[C@@H](C)C(=O)O; ξNMeV = CNC(C(=O)O)C(C)C; Boc = CC(C)(C)OC(=O)*
# Assays:
# [1] = NCI Yeast Anticancer Drug Screen. Data for the rad50 strain (AID 155);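 also: 0% = growth of vehicle-only cultures of the same strain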; conditions: S. cerevisiae rad50 strain growth inhibition; at 50.0 µM; stronger effect = higher value
# Summary of the method: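 Compounds were tested on a yeast strain with an engineered DNA damage repair alteration; the reported value is growth inhibition normalised to vehicle treatment.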
# [2] = NCI Yeast Anticancer Drug Screen. Data for the mec2-1 strain (AID 157); conditions: S. cerevisiae mec2-1 strain, at 50.0 µM, stronger effect = higher value
# Summary of the method: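 Compounds were applied to mec2-1 yeast cells. Their growth was then compared with that of vehicle-treated cultures to give growth inhibition.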
# [3] = NCI Yeast Anticancer Drug Screen. Data for the sgs1 mgt1 strain (AID 161);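 also: 0% = growth of cultures given vehicle only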; conditions: S. cerevisiae sgs1 mgt1 strain, at 50.0 µM, stronger effect = higher value
# Summary of the method: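 Yeast cells carrying a defined DNA-repair defect were exposed to test compounds. Growth inhibition was measured relative to vehicle-treated controls.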
# [4] = NCI Yeast Anticancer Drug Screen. Data for the cln2 rad14 strain (AID 165);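 also: 0% = growth equal to vehicle treated cultures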; conditions: S. cerevisiae cln2 rad14 strain, at 50.0 µM, stronger effect = higher value
# Summary of the method: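 Strain: cln2 rad14 yeast, altered in cell cycle control and DNA damage repair. Read-out: growth inhibition vs vehicle.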
# [5] = NCI Yeast Anticancer Drug Screen. Data for the bub3 strain (AID 167); conditions: S. cerevisiae bub3 mutant strain, at 50.0 µM, stronger effect = higher value
# Summary of the method: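 Growth of a checkpoint-deficient yeast mutant is measured after compound exposure. Values represent inhibition relative to vehicle.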
# [6] = NCI Yeast Anticancer Drug Screen. Data for the mlh1 rad18 strain (AID 175); conditions: S. cerevisiae mlh1 rad18 strain growth inhibition; at 50.0 µM; stronger effect = higher value
# Summary of the method: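 A repair-deficient yeast strain is exposed to test compound, and growth is scored relative to vehicle-treated controls.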
SMILES,growth inhibition [1],growth inhibition [2],growth inhibition [3],growth inhibition [4],growth inhibition [5],growth inhibition [6]
CCC(C)OC(=O)/C=C/c1ccccc1 (centres undefined),1.35%,3.15%,-1.8%,-0.25%,-10.2%,-10.6%
O=C(O)c1cc(=O)[nH]c(SCc2ccccc2)n1,-9.7%,-20.1%,-28.5%,-30.2%,-20.8%,-5.35%
COc1ccc(OC)c(NC(=O)C2=C(C)NC(C)=C(C(=O)Nc3cc(OC)ccc3OC)C2c2cccc([N+](=O)[O-])c2)c1,1.05%,8.65%,1.9%,-9.3%,7.5%,4.25%
CC(=O)Nc1ccc(CCc2ccc(NC(C)=O)cc2)cc1,-2.9%,-13.7%,-7.3%,-60.2%,5.6%,-12.3%
COCc1cc(C(C)(C)C)cc(CNC2CCCCC2)c1O,16%,12.2%,27.1%,13.4%,12.5%,10.7%
CSc1ncc2c(n1)-c1ccccc1OC2N1CCCCC1 (centres undefined),9.8%,13.7%,7.4%,-3.45%,23.4%,38.7%
CNC(=O)OCc1c(COC(=O)NC)c(-c2ccc(S(C)(=O)=O)cc2)n(C)c1C,49%,-3.3%,-16.2%,5.25%,-10.1%,-42%
CC(C)=CC(=O)N1CCN(C(=O)C=C(C)C)CC1,-33.9%,-20.1%,-5.75%,18.8%,10.9%,-10.4%
O=C(NNC(=O)c1cccc(Br)c1)c1ccccc1,4.05%,-37.6%,-0.1%,5.65%,-7.15%,-3.15%
c1ccc(C(=NN(CCCCN(N=C(c2ccccc2)c2ccccc2)c2ccccc2)c2ccccc2)c2ccccc2)cc1,28.6%,21.4%,-11.6%,6.4%,0.05%,19.9%
O=C(Nc1ccc(C2=NCCN2)cc1)c1ccc(C(=O)Nc2ccc(C3=NCCN3)cc2)cc1,-3.1%,7.45%,0.95%,2%,9.4%,-19.6%
NC1(c2ccccc2)C2CC3CC(C2)CC1C3 (centres undefined),14.1%,1%,-9.1%,-48.8%,7.25%,3.7%
O=C1C2C(C(=O)N1c1ccccc1)C1(c3ccccc3)CCC2(C(=O)c2ccccc2)O1 (centres undefined),56.4%,-14.3%,39.6%,-16.4%,9.05%,23.4%
CC(=O)/C(=C/c1ccc(F)cc1)C(=O)CCN(C)C,8.15%,16.6%,20.9%,9.55%,-11.5%,-22.2%
N#CCCN(Cc1ccccc1)C(=S)Nc1cccc(C(F)(F)F)c1,75.8% (active),53%,85.2% (active),81.5% (active),70.1% (active),78% (active)
COc1cc(Br)c(CC(=O)c2ccc3c(c2)OCO3)cc1OC,1.65%,12.8%,7.9%,-0.7%,0%,15.2%
COC(=O)[C@H](C)N(C)C(=O)C(CC(N)=O)N(C)C(=O)[C@H](Cc1ccccc1)N(C)C(=O)[C@@H]1CCCN1C(=O)[C@H](C(C)C)N(C)C(=O)C(C(C)C)N(C)C(=O)[C@@H](NC(=O)OC(C)(C)C)C(C)C (some centres undefined) (Boc-V[ξNMeV][NMeV]P[NMeF][ξNMeN][NMeA]-OMe),-20.1%,-16.6%,-13.9%,8.9%,8.65%,-5.4%
O=C(/C=C/C(=O)NCc1ccccc1)NCc1ccccc1,-0.2%,0.4%,16.9%,-11.1%,4.7%,-5.95%
CCOC(=O)c1c[nH]c2cc(Cl)cc(OC)c2c1=O,-11.3%,-5.6%,-1%,-32.9%,-7.35%,-17%
Nc1nc(N)c2nc3c(nc2n1)CCCCCC3,4.25%,-4%,4.25%,-19.4%,-3.2%,2.55%

SMILES,growth inhibition [1],growth inhibition [2],growth inhibition [3],growth inhibition [4],growth inhibition [5],growth inhibition [6]
CC(=O)Nc1cc(F)c(N)c(F)c1,-10.9%,-4.3%,-13.3%,-5.25%,0.05%,-3.8%
CC(=O)Nc1ccc(O)c(CN2CCN(c3ccccc3)CC2)c1,33.1%,16%,17.6%,47.2%,12.1%,20.3%
CCOC(=O)N1C2c3ccccc3C3C(C21)N3C(=O)OCC (centres undefined),-0.3%,-12.3%,0.3%,1.95%,3.9%,-11.4%
C[C@@H]1CC[C@]2(C)C3(C)CC[C@]2(OC3=O)[C@@]12CC(c1ccoc1)OC2=O (some centres undefined),-5.9%,-13.8%,-9.35%,-7.45%,-5.45%,-42.3%
N#Cc1nccc2ccccc12,12.2%,-13.3%,-13.1%,-29.1%,-1.4%,-13.4%
CC1=CC(=Nc2ccc(N(C)C)cc2)C(C)=CC1=O,-11.1%,-28.3%,-2.4%,-30.6%,5.4%,-4.35%
O=C(NN1C(=O)C(Cl)C1c1ccc([N+](=O)[O-])cc1)c1ccccc1O (centres undefined),-16.2%,-19.2%,-35.7%,-6.45%,-26%,-20.1%
O=c1[nH]cc(CO)c(=O)[nH]1,0.35%,4.8%,-1.7%,6%,11.9%,-4%
CN(C)CC1CCCCCCCCCC(CN(C)C)C1=O (centres undefined),-26.4%,19.9%,-11.3%,-1.6%,-21.4%,66.7%
COC(=O)/C(C#N)=C1\CCC(O)N1C (centres undefined),11.9%,-10.8%,5.8%,6.2%,3%,9.6%
O=c1[nH]c(=O)n(COC(CO)CO)cc1-c1ccccc1,-24.4%,-31.8%,2.65%,-4.15%,-18.4%,-19.9%
CCN(CC)C(=O)c1cc([N+](=O)[O-])c(=O)n2c1[nH]c1ccccc12,-17.9%,6.8%,-59.6%,23.1%,-18.5%,-5.85%
Nc1cccc(=O)[nH]1,6.3%,-10.2%,-0.05%,3.7%,9.45%,-3.85%
CS(=O)(=O)N1C=CC2C(C=C1)C1(c3ccccc3)OC2(c2ccccc2)c2ccccc21 (centres undefined),-9.75%,-9.25%,0.35%,-39.7%,2.95%,-19.5%
O=[N+]([O-])c1ccc2nc(-c3ccccc3[N+](=O)[O-])[nH]c2c1,0.2%,0.85%,2.5%,-49.5%,-7.35%,-5.15%
CCOC(=O)C1C(=O)CC(=O)C(C(=O)OCC)C1C1CC=CCC1 (centres undefined),51%,69.5%,78.5% (active),38.7%,70.7% (active),78.5% (active)
CS(=O)(=O)CC1=NC(=N)N=C1CS(C)(=O)=O,6.05%,-14.9%,-8.95%,-4.85%,-29.8%,2.1%
CCN(CC)C(=O)c1cccc(N)c1,12.6%,-11.3%,11.5%,11%,25.3%,14%
CSc1nc2nc(C)c(C)nc2c(=O)[nH]1,-21.9%,-19.4%,-43.5%,3.9%,-0.75%,-32%
